DT40 TDP1 no CPT: qHTS for Inhibitors of human tyrosyl-DNA phosphodiesterase 1 (TDP1): qHTS in cells in absence of CPT | DT40 Tdp1-/- hTDP1 cells, no CPT, ATP luminescence, 48 h | Potency, µM (series often up to 46.2 µM), for inactives: at the highest dose activity change, negative = growth inhibition, hits mostly inhibitors | 420,000 tested, 15% active; also: potency is read from the fitted curve at half-maximal effect; nearly all actives have a fitted effect of over 55% in size
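Readout: luminescence from CellTiter-Glo after 30 min in the dark at RT. Cells: DT40 Tdp1-/- with stable hTDP1, 400/well. Exposure: compounds alone, ≥48 hr, 37 °C.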
HT1080NT lethal: qHTS for induction of synthetic lethality in tumor cells producing 2HG: qHTS for the HT-1080-NT fibrosarcoma cell line | HT-1080-NT fibrosarcoma viability, CellTiter-Glo ATP luminescence, 48 h | Potency, µM (top dose mostly 46.1 µM), for the others: top-dose activity, negative = less viability, most hits filed as cytotoxic | 360,000 tested, 1.6% active;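 also: NT is the 2HG producing partner of a matched IDH1 knockdown line; potency is read from the fitted curve at half-maximal effect; 0% = DMSO-treated cells and -100% = media-only wells without cells; nearly all actives have a fitted effect of over 55% in size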
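HT-1080-NT; 750 cells/well; 5% FBS RPMI; 48 h compound, 37 degrees C; CellTiter-Glo luminescence; curve fitting and curve-class assignment.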
HT1080 IDH1KD tx: qHTS for induction of synthetic lethality in tumor cells producing 2HG: qHTS for the HT-1080-IDH1KD cell line; AID 686971, 2013; Potency, µM (top dose mostly 46.1 µM), for inactives: top-dose activity, negative = toxicity, actives largely listed as cytotoxic; HT-1080 IDH1 knockdown viability, ATP luminescence, 48 h; 360,000 tested, 2% active;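 also: potency is read from the fitted curve at half-maximal effect; 0% = DMSO wells and -100% = cell-free medium wells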
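Using the IDH1-knockdown HT-1080 line run in the same batch and compound series as the NT line, viability after 48 h at 37 °C was determined by CellTiter-Glo luminescence and expressed as % activity.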
DT40 TDP1 CPT: qHTS for Inhibitors of human tyrosyl-DNA phosphodiesterase 1 (TDP1): qHTS in cells in presence of CPT. chicken DT40 Tdp1-/-;hTDP1 cells + 20 nM CPT, ATP luminescence, 48 h. Potency, µM (doses to about 46.2 µM), inactives show at the top dose activity change, negative = growth inhibition, usual class: inhibitors. 420,000 tested, 12% active. AID 686979, 2013; also: potency is read from the fitted curve at half-maximal effect; nearly all actives have a fitted effect of over 55% in size
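Chicken DT40 Tdp1-/- cells stably complemented with human TDP1 were seeded at 400 cells/well in medium containing 20 nM camptothecin, exposed to pin-transferred compounds, and grown at 37 °C for at least 48 hr. Viability was read as ATP luminescence.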
IL1B secr inh: qHTS for Inhibitors of Inflammasome Signaling: IL-1-beta AlphaLISA Primary Screen; AID 743279, 2014; THP-1 LPS/ATP IL-1B secretion, AlphaLISA, 16 h; active compounds read low; activity change, % at 57.5 µM; 360,000 tested, 4.7% active; in the data active = activity change below about -50%; inconclusive = mostly about -30% to -49%
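THP-1 cells pretreated 1 hr with compounds (up to 57.5 uM final), then stimulated with LPS (250 ng/mL final) plus ATP (1.25 mM final); secreted IL-1B measured by AlphaLISA after 16 hr, decreased signal indicating inhibition.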
* = called active by the depositor; ? = inconclusive; . = no result shown; [ ] = another dose, or the depositor's remark. An excerpt weighted towards active compounds, which were near 19% of everything screened. Unless noted, calls follow the shape of the dose curve; as a rule, active = well fitted curve in the direction sought with a large enough effect; inconclusive = small, poorly fitted or top-dose-only effect, or another doubt; inactive = no such curve, though single readings can be large; an effect the other way counts as inactive or inconclusive. Unless noted, % is scaled to controls: 0 for no effect and ±100 for the full control effect.

SMILES | DT40 TDP1 no CPT | HT1080NT lethal | HT1080 IDH1KD tx | DT40 TDP1 CPT | IL1B secr inh
O=C(NCCc1ccco1)c1cc(COc2cccc(C(F)(F)F)c2)on1 | ? | -19.8% | ? | ? | -83.3*
COc1cc(C(=O)NCC2CCCO2)ccc1OCc1ccccc1Cl (centres undefined) | ? | -2.0% | -5.4% | -30.0% | 0.0
N#CCSc1ccc(-c2nc3ccccc3[nH]2)cn1 | 23.1µM* | -27.3% | ? | ? | ?
Cc1oc(-c2ccccc2F)nc1CS(=O)(=O)CC(=O)N1CCN(c2ccc(Cl)cc2)CC1 | 20.6µM* | . | . | 25.9µM* | .
O=C(CSc1ncccn1)NC1CCCC1 | -3.0% | 7.1% | 7.2% | -1.5% | 17.9
CCOC(=O)c1cc(-c2ccc(/C=N\n3cnnc3)o2)ccc1Cl | ? | -1.9% | -10.6% | -15.8% | 1.6
OCC1(Cc2ccc(Cl)cc2)CCN(Cc2ccc(Oc3ncccn3)cc2)CC1 | -19.0% | -13.6% | ? | -24.7% | -89.9*
CCN1CCN(C2=C(NS(=O)(=O)c3ccccc3)C(=O)c3ccccc3C2=O)CC1 | 16.4µM* | 4.5% | -3.3% | 20.6µM* | 53.7
O=C1NC[C@H](CCCCN2C[C@H](Cc3ccc(O)cc3)N(CCC3CCCCC3)C(=O)C2=O)N(CCc2ccccc2)C1=O | 2.1% | 13.0% | 10.8% | -2.9% | -6.0
CCn1c(=O)c2cc(C(=O)N3CCN(c4cccc(Cl)c4)CC3)sc2c2ccccc21 | 23.1µM* | . | . | 14.6µM* | .
S=C(Nc1ccccc1)Nc1ccc(Br)cc1 | 20.6µM* | 1.2% | 1.5% | 16.4µM* | 8.5
CC(C)N(c1ccccc1)c1ccc(NC(=S)NCCN(C)C)cc1 | 20.6µM* | 16.4µM* | 20.6µM* | ? | .
O=C(c1ccc(Cl)nc1)N1CCN(C/C=C/c2ccccc2)CC1 | ? | 0.8% | -3.1% | 0.9% | 0.0
CC(=O)CC1(O)C(=O)N(Cc2ccccc2)c2ccccc21 (centres undefined) | ? | 1.1% | -0.2% | ? | 13.5
O=C(CCN1C(=O)/C(=C\c2cccc(Br)c2)SC1=S)N1CCOCC1 | 6.51µM* | 0.0% | -0.9% | 6.51µM* | ?
CCOc1cccc(N(C(=O)c2ccco2)C(C(=O)NC2CCCC2)c2cccnc2)c1 (centres undefined) | -22.3% | 21.4% | 29.1% | 0.9% | -1.9
CCOC(=O)c1cnc2ncnn2c1N | -28.4% | 11.7% | 13.5% | -1.3% | 42.7
c1ccc(-c2nc3nc4ccccc4nc3n2CC2CCCO2)cc1 (centres undefined) | 14.6µM* | 7.6% | 5.7% | ? | -3.2
COC(=O)C(Cc1ccc(O)cc1)NC(=O)CCc1nc2ccccc2s1 (centres undefined) | -8.9% | 0.5% | -3.6% | 9.4% | 13.7
CC[C@H]1OC(=O)[C@H](C)[C@@H](O[C@H]2C[C@@](C)(OC)[C@@H](O)[C@H](C)O2)[C@H](C)[C@@H](O[C@@H]2O[C@H](C)C[C@H](N(C)C)[C@H]2O)[C@](C)(OC)C[C@@H](C)C(=O)[C@H](C)[C@@H](O)[C@]1(C)O | -29.3% | 13.7% | 6.2% | 5.7% | -12.0
O=C(NNS(=O)(=O)c1ccc(F)cc1)c1cc2ccccc2cc1O | -10.8% | -12.4% | -1.1% | -20.7% | -7.9
Cc1ccc(CNC(=O)C2CCN(c3nn4cc(-c5ccc(F)cc5)nc4s3)CC2)cc1 | -7.7% | . | . | -5.9% | .
CCc1cccc(NC(=O)CN2C(=O)NC3(CCCCCCC3)C2=O)c1 | 14.6µM* | -27.5% | ? | 10.3µM* | 7.6
CCCCSc1ccc2nc(-c3ccc(C#N)cc3)cn2c1 | ? | -25.7% | -24.7% | ? | -2.9
CCOc1ccccc1NC(=O)C1CCCN(S(=O)(=O)c2cccc3cccnc23)C1 (centres undefined) | ? | 7.0% | 2.3% | ? | 5.6
SMILES | DT40 TDP1 no CPT | HT1080NT lethal | HT1080 IDH1KD tx | DT40 TDP1 CPT | IL1B secr inh
CCCN1CCN(C(=O)c2cc(COc3ccc4ncccc4c3)on2)CC1 | 9.2µM* | -19.3% | -24.9% | 23.1µM* | -5.6
CC(=O)c1c(N2CCCCC2)nc(=S)n(-c2ccccc2)c1C | 5.8µM* | -0.2% | -1.0% | 11.6µM* | -8.8
Cc1ccc(-n2cc(-c3ccccc3)c3c(NN4CCOCC4)ncnc32)cc1 | 23.1µM* | -0.5% | -0.1% | 20.6µM* | -14.6
CCN(C(=O)COC(=O)c1cc2c(s1)CCC(C)C2)c1c(N)n(Cc2ccccc2)c(=O)[nH]c1=O (centres undefined) | ? | -12.6% | -2.6% | 16.4µM* | -26.3
CN1CCC2(CC1)Nc1nc(SCc3ccc(Cl)cc3)nn1C1=C2CN(C)CC1 | 23.1µM* | 25.9µM* | 20.6µM* | ? | -62.1*
Cn1c(SC2=CS(=O)(=O)c3ccccc32)nc2ccccc21 | 2.91µM* | 18.4µM* | ? | 2.31µM* | -119.0*
COc1ccc(C(=O)NCCn2cc(SCC(=O)Nc3cccc(C)c3)c3ccccc32)cc1 | ? | . | . | 16.4µM* | .
O=c1c2nncn2c2cccnc2n1CCNc1ncc(C(F)(F)F)cc1Cl | -14.9% | -16.3% | 3.0% | -4.1% | -16.1
COc1ccc(NC(=O)CN(C)C2CCS(=O)(=O)C2)cc1 (centres undefined) | -18.7% | 3.7% | 16.6% | -17.9% | 25.4
O=C(Nc1ccc(O)c(-c2nc3ccccc3o2)c1)c1ccc(Br)cc1 | -3.5% | . | . | -4.6% | .
COc1ccc(OCCCC(=O)Nc2cc(S(=O)(=O)N3CCCCC3)ccc2OC)cc1 | -25.8% | -0.5%[9.24 µM] | 2.4% | -19.6% | 58.7
COCC(=O)N(CCc1ccc(OC)cc1)Cc1nc2ccccc2c(=O)[nH]1 | 3.26µM* | -0.9% | -0.9% | ? | 0.0
COc1cccc(/C=N/Nc2ccc(C(=O)O)cc2)c1O | 20.6µM* | 18.4µM* | 20.6µM* | ? | 8.5
CCc1ccccc1Nc1nc2cc(Cl)c(Cl)cc2nc1-n1nc(C)cc1C | 6.3% | . | . | -16.7% | .
O=S(=O)(c1ccc(Cl)cc1)c1snnc1-c1ccccc1 | 4.11µM* | 11.6µM* | 7.31µM* | 5.17µM* | -115.2*
C=C1CC(COc2cc(=O)oc3ccccc23)(c2ccccc2)OC1=O (centres undefined) | 1.64µM* | 16.4µM* | 5.17µM* | 1.16µM* | -116.8*
CCOc1ccccc1N(C(=O)Nc1ccc(Cl)cc1)C1=NC(C)CS1 (centres undefined) | ? | -0.4% | -6.3% | -8.0% | -24.4
O=C(c1cc(COc2ccc(F)cc2Cl)on1)N(CCO)Cc1cccs1 | ? | -6.9% | -17.1% | ? | -28.0

From PubChem BioAssay
